In paper PMC7862700, “An all-to-all approach to the identification of sequence-specific readers for epigenetic DNA modifications on cytosine”:

Tests used:
Experiment in all cases: DAPPL (digital affinity profiling via proximity ligation, sequencing); 10 mM Tris-HCl pH 7.5, 50 mM NaCl, 1 mM DTT, 4% glycerol, room temperature, 30 min; GST-TFs on glutathione beads, 16-mer random dsDNA library, 0.1% formaldehyde crosslink after washing; high values mean tight binding
Settings in all cases: protein: recombinant; tags: N-terminal GST; dsDNA, one strand shown
GABPA = molecular target: T1, GABPA (Homo sapiens, UniProt Q06546 1-454)
T1 sequence: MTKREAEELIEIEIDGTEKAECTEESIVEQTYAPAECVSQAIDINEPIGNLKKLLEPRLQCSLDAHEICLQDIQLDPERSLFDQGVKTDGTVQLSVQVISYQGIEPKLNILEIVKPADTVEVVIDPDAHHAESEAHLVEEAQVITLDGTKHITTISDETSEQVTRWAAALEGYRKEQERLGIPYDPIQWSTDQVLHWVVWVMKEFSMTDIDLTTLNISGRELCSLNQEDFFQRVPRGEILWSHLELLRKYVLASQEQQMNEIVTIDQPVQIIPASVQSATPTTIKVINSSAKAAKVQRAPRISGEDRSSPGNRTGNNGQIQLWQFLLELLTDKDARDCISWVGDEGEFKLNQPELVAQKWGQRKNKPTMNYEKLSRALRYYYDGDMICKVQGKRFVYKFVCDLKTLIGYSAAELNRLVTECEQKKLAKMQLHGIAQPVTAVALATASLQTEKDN
In short: (§1)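 GST fusions of human transcription factors were expressed in yeast and captured with glutathione beads. Once given DNA barcodes and pooled alongside a tag-only sample, they were incubated for 30 min at room temperature with 200 nmole of a random double-stranded 16-mer DNA library in Tris/NaCl/DTT/glycerol buffer, then washed, crosslinked (0.1% formaldehyde), proximity-ligated, PCR-amplified and sequenced on an Illumina NextSeq500. The binding signal of each hexamer is its read frequency for a factor divided by its frequency for the tag-only sample.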

ERG = molecular target: T2, ERG (Homo sapiens, UniProt P11308 1-479)
T2 sequence: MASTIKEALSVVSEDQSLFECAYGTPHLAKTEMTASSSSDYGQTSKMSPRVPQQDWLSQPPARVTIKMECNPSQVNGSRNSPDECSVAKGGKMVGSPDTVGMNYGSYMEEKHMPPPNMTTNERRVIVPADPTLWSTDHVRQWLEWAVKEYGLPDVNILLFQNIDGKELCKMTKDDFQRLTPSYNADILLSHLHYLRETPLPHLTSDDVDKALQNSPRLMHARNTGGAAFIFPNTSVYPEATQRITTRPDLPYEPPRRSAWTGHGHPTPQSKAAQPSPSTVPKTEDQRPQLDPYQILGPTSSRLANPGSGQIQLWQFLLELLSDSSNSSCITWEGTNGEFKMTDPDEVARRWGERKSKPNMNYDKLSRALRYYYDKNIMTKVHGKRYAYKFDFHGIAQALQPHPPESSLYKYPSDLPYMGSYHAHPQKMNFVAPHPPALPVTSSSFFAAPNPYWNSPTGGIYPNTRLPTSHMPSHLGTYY
In short: as §1

ELF1 = ELF1 (Homo sapiens, UniProt P32519 1-619)
ELF1, sequence (P32519 whole entry): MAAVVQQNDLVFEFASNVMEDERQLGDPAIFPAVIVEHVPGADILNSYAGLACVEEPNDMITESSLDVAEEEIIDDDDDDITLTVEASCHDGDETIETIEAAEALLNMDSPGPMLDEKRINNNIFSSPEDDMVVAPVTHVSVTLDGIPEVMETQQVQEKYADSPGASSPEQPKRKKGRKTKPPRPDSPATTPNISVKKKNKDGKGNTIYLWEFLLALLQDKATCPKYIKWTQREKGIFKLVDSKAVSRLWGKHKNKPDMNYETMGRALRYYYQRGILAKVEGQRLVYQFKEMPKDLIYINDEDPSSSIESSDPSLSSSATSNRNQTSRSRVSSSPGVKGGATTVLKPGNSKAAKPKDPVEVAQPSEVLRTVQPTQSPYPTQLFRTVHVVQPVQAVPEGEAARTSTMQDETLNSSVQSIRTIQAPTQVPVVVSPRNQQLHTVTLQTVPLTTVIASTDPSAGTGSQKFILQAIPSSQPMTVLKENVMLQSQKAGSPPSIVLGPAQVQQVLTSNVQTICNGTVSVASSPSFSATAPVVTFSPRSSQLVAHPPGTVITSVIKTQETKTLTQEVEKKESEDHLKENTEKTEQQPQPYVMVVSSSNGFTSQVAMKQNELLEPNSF
In short: as §1

SPIB = SPIB (Homo sapiens, UniProt Q01892 1-262)
SPIB, sequence (Q01892 whole entry): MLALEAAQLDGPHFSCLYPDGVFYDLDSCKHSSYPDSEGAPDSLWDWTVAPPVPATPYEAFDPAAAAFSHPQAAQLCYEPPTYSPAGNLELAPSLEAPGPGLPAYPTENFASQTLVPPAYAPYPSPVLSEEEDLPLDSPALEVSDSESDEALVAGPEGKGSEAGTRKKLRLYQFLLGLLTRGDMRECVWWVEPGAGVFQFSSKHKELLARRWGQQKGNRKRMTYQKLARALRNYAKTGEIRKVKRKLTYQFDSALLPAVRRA
In short: as §1

ELK3 = molecular target: T3, ELK3 (Homo sapiens, UniProt P41970 1-407)
T3 sequence: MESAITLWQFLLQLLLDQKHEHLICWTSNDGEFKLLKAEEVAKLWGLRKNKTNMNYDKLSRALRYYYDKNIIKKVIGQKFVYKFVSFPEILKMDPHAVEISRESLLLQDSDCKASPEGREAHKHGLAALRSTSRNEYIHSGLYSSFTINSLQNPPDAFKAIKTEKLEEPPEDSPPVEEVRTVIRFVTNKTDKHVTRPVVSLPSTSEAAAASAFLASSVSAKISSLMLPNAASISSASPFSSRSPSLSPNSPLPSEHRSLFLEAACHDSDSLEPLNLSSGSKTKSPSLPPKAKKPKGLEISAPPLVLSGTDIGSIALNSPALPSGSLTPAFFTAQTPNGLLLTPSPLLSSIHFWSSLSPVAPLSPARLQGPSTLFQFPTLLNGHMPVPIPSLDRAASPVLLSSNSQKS
In short: as §1

FEV = molecular target: T4, FEV (Homo sapiens, UniProt Q99581 1-238)
T4 sequence: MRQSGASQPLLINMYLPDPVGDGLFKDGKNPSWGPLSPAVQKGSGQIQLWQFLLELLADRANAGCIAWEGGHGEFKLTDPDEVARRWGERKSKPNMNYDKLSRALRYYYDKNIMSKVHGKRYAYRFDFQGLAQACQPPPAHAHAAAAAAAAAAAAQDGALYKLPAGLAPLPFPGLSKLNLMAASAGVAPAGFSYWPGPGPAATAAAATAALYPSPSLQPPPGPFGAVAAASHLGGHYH
In short: as §1

ETV5 = ETV5 (Homo sapiens, UniProt P41161 1-510)
ETV5, sequence (P41161 whole entry): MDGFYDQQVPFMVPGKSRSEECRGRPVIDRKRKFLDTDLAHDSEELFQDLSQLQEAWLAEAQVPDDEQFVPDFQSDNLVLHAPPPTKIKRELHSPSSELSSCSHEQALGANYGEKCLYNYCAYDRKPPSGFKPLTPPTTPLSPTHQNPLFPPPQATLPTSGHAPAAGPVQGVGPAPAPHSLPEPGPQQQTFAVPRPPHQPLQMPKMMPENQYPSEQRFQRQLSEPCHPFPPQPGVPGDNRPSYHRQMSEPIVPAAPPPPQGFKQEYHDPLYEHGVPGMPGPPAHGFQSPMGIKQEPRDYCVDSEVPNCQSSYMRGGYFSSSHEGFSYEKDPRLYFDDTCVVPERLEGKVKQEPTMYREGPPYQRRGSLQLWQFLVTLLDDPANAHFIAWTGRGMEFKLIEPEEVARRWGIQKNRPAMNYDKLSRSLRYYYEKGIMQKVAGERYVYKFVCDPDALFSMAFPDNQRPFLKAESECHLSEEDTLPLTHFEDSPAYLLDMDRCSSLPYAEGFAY
In short: as §1

ELF4 = ELF4 (Homo sapiens, UniProt Q99607 1-663)
ELF4, sequence (Q99607 whole entry): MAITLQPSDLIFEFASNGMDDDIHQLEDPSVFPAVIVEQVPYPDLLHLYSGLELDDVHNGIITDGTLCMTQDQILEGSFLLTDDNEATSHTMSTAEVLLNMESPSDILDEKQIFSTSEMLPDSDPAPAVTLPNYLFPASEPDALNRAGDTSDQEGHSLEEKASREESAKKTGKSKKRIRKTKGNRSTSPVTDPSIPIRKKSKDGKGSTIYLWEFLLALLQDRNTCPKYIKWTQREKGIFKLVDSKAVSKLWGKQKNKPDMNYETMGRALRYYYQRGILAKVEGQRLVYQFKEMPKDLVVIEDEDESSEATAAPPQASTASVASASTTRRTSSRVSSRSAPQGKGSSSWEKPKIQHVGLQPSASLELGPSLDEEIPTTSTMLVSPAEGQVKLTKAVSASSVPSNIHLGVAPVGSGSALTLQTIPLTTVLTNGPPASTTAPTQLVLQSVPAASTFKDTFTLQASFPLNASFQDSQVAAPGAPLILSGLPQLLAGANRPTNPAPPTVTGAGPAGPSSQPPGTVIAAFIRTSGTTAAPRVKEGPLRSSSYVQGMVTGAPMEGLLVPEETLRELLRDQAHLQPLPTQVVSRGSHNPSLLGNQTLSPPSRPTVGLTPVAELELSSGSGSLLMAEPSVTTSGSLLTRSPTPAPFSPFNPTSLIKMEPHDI
In short: as §1

ETV1 = ETV1 (Homo sapiens, UniProt P50549 1-477)
ETV1, sequence (P50549 whole entry): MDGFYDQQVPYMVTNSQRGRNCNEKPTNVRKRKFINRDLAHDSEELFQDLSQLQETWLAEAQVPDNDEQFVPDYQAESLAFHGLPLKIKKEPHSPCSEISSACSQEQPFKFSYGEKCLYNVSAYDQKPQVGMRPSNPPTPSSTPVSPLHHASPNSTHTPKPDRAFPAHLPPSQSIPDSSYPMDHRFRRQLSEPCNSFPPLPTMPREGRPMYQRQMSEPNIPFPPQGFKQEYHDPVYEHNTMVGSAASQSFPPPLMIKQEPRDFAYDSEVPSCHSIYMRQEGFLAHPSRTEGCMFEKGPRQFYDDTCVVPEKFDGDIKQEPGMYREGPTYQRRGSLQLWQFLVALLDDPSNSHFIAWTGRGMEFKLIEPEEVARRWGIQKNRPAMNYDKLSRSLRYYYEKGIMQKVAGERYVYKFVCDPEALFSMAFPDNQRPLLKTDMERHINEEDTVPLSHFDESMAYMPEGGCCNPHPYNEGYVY
In short: as §1

ERF = molecular target: T5, ERF (Homo sapiens, UniProt P50548 1-548)
T5 sequence: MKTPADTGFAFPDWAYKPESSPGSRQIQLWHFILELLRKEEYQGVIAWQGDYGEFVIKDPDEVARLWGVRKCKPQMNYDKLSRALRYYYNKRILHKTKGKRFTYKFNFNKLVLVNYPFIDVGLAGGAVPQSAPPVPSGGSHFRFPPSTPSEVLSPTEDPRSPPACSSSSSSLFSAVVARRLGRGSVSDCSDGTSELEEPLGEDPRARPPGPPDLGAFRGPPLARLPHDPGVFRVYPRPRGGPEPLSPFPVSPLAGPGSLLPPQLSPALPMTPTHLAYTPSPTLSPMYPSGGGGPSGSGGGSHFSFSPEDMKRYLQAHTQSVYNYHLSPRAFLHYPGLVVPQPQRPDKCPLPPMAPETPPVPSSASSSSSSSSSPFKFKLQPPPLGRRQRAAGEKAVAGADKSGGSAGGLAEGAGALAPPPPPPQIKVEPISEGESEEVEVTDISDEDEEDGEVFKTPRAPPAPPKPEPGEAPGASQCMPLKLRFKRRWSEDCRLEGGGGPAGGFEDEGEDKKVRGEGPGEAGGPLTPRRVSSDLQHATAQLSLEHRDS
In short: as §1

ETV3L = molecular target: T6, ETV3L (Homo sapiens, UniProt Q6ZN32 1-361)
T6 sequence: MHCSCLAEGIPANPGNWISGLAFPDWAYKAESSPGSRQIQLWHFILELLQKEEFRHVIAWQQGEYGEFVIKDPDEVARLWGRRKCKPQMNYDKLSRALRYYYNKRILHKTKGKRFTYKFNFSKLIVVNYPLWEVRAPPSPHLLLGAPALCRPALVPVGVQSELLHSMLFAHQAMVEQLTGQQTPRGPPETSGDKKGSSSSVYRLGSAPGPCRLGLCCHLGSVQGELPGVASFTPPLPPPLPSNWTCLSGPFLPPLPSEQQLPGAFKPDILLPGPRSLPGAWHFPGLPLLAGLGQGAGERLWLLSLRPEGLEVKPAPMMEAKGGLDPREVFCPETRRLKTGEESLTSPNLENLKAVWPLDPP
In short: as §1

ETS2 = molecular target: T7, ETS2 (Homo sapiens, UniProt P15036 1-469)
T7 sequence: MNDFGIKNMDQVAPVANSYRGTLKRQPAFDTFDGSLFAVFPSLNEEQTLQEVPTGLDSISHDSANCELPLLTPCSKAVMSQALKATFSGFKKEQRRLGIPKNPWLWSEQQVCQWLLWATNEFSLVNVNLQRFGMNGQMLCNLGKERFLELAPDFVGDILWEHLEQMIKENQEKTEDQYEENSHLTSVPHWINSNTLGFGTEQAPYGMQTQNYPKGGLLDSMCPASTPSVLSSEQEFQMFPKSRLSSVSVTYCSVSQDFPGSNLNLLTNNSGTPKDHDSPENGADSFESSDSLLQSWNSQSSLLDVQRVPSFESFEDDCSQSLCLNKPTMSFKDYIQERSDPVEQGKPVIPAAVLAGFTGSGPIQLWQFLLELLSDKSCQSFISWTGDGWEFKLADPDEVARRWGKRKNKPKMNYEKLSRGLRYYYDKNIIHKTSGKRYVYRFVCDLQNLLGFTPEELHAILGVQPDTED
In short: as §1

ETV3 = molecular target: T8, ETV3 (Homo sapiens, UniProt P41162-2 1-143)
T8 sequence: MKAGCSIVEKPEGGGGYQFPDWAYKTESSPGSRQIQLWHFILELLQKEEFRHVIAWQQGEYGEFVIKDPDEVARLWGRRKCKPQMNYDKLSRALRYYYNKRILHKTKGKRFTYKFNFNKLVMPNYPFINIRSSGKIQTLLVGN
In short: as §1

For AGCGCT, the binding signal (GABPA) was 1.04 fold enrichment (6-mer frequency, TF over GST control), the binding signal (ERG) was 1.02 fold enrichment (6-mer frequency, TF over GST control) and the binding signal (ELF1) was 1.05 fold enrichment (6-mer frequency, TF over GST control). For the same sequence, the binding signal (SPIB) was 1.09 fold enrichment (6-mer frequency, TF over GST control), the binding signal (ELK3) was 1.14 fold enrichment (6-mer frequency, TF over GST control) and the binding signal (FEV) was 1 fold enrichment (6-mer frequency, TF over GST control). For the same sequence, the binding signal (ETV5) was 1.01 fold enrichment (6-mer frequency, TF over GST control), the binding signal (ELF4) was 1.06 fold enrichment (6-mer frequency, TF over GST control) and the binding signal (ETV1) was 1.02 fold enrichment (6-mer frequency, TF over GST control). The binding signal (ERF) was 1.04 fold enrichment (6-mer frequency, TF over GST control), the binding signal (ETV3L) was 1.08 fold enrichment (6-mer frequency, TF over GST control) and the binding signal (ETS2) was 1.09 fold enrichment (6-mer frequency, TF over GST control). For the same sequence, the binding signal (ETV3) was 1.01 fold enrichment (6-mer frequency, TF over GST control).
